Drawing on PubChem BioAssay AID720706 (Broad Institute, 2013), this text covers GFP signal change (wild-type ribosome), OD600 change and RFP signal change for 31 compounds.

Molecules are shown by their SMILES. The campaign covered roughly 350,000 compounds. About 5,500 (1.6%) were called active. The sample holds actives, similar compounds and a random draw of the others, so the mix is not that of the screen.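 The calls were made as follows: active = significant combined selectivity score with lowered wild-type GFP, culture density cut under 30%, mutant RFP and density less affected; inactive = any of these conditions unmet.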

The nature of the experiment: reduced GFP signal of wild-type E. coli, primary screen, bacterial rRNA inhibitor project, GFP/RFP fluorescence, OD600, single point (AID 720706). The following applies: E. coli WT GFP vs humanized-ribosome RFP mutants, 24 h; GFP signal change (wild-type ribosome): stronger effect = lower value, DMSO median 0, no signal -100; OD600 change: measured here: OD600 growth, DMSO median 0, no signal -100; RFP signal change: measured here: RFP humanized mutant strains, DMSO median 0, no signal -100, concentration not given here.
On to `C[C@@H]1CN([C@@H](C)CO)C(=O)c2cc(NC(=O)CCCN(C)C)ccc2O[C@@H](C)CCCCO[C@H]1CN(C)C(=O)Nc1cccc2ccccc12`, for which the GFP signal change (wild-type ribosome) is -3.48% (inactive), the OD600 change came to -7.41% and the RFP signal change turned out to be 4.52%.

With `CN(c1ccccc1)S(=O)(=O)c1ccc(C(=O)NCCc2ccccc2)cc1`, the GFP signal change (wild-type ribosome) was -12.7% (inactive), the OD600 change is -28.7% and the RFP signal change is -1.12%.

For the compound `Cc1nn(-c2ccccc2)c(C)c1/C=C/C(=O)OC(C)C(N)=O` (stereo not drawn), the GFP signal change (wild-type ribosome) is 0.439% (inactive), the OD600 change is -2.9% and the RFP signal change was -0.31%.

As to `N#Cc1cccc(-c2ccc(C3[C@@H]4CNC[C@H]3N4)cc2)c1` (stereo partly drawn), the GFP signal change (wild-type ribosome) is -0.575% (inactive), the OD600 change is 6.2% and the RFP signal change amounted to 2%.

As to `CCOC(=O)C(C)n1nc(-c2ccccc2)c2ccccc2c1=O` (stereo not drawn), the GFP signal change (wild-type ribosome) is 2% (inactive), the OD600 change worked out at 4.27% and the RFP signal change is -0.337%.

For the compound `COc1ccccc1OCCCC(=O)Nc1ccc2c(c1)OCCO2`, the GFP signal change (wild-type ribosome) is -2.92% (inactive), the OD600 change turned out to be -5.58% and the RFP signal change was -2.87%.

`C[C@H](CO)N1C[C@H](C)[C@@H](CN(C)S(C)(=O)=O)Oc2ccc(NC(=O)Nc3ccc4c(c3)OCO4)cc2CC1=O`: the GFP signal change (wild-type ribosome) was -0.075% (inactive), the OD600 change is 5.52% and the RFP signal change is 1.12%.

Regarding `COc1cccc(C#Cc2ccc([C@@H]3[C@H]4CN(C(=O)Cc5ccccc5)CC(=O)N4[C@H]3CO)cc2)c1`, the GFP signal change (wild-type ribosome) was -5.04% (inactive), the OD600 change was -9.42% and the RFP signal change worked out at 27.5%.

In the case of `CC1(C(=O)Nc2ccc3c(c2)OCCO3)CSCC(=O)N1CCOc1ccccc1` (stereo not drawn), the GFP signal change (wild-type ribosome) was -19.5% (active), the OD600 change is -13.7% and the RFP signal change was 6.62%.

As for `CC(C)n1c(=S)[nH]c2cc(C(F)(F)F)ccc21`, the GFP signal change (wild-type ribosome) was -0.904% (inactive), the OD600 change is -3.6% and the RFP signal change came out at -3.06%.

`CCOc1ccc(NS(=O)(=O)c2ccc(C)c(C(N)=O)c2)cc1`: the GFP signal change (wild-type ribosome) is 2.05% (inactive), the OD600 change was 7.61% and the RFP signal change is 0.34%.

Take `O=C(/C=C\c1cn(-c2ccccc2)nc1-c1cccs1)N1CCOCC1`: the GFP signal change (wild-type ribosome) was -25.3% (active), the OD600 change was found to be -11.3% and the RFP signal change was determined as -10.9%.

With `S=C(Nc1ccc(Cl)cc1Cl)N1CCCC1`, the GFP signal change (wild-type ribosome) is -29.6% (active), the OD600 change was 3.51% and the RFP signal change was -5.19%.

`COCc1cn(CC[C@H]2CC[C@H](NC(=O)c3ccncc3)[C@H](CO)O2)nn1`: the GFP signal change (wild-type ribosome) is 1.82% (inactive), the OD600 change was 6.54% and the RFP signal change came to -3.21%.

Consider `C[C@@H]1CN([C@H](C)CO)C(=O)c2cc(NC(=O)CCN3CCOCC3)ccc2O[C@H]1CN(C)Cc1ccc(Oc2ccccc2)cc1`, for which the GFP signal change (wild-type ribosome) is -0.524% (inactive), the OD600 change is 2.21% and the RFP signal change is -0.41%.

As to `CO[C@H]1CN(C)C(=O)c2ccc(NC(=O)C3CC3)cc2OC[C@H](C)N(C(=O)CN2CCOCC2)C[C@@H]1C`, the GFP signal change (wild-type ribosome) is 2.07% (inactive), the OD600 change is 1.32% and the RFP signal change amounted to -3.59%.

Turning to `O=C(/C=C/c1cn(-c2ccccc2)nc1-c1ccc2c(c1)OCCO2)NCCCN1CCOCC1`, the GFP signal change (wild-type ribosome) was -59.2% (inactive), the OD600 change was -80.4% and the RFP signal change is -18.1%.

For `O=C(NNC(=O)C1C2CCC(C2)C1C(=O)O)c1ccc(Cl)cc1` (stereo not drawn), the GFP signal change (wild-type ribosome) is 1.61% (inactive), the OD600 change is 3.63% and the RFP signal change was -0.52%.

With `CC(C)NC(=O)/C(C#N)=C\c1ccc(N(C)C)c(Br)c1`, the GFP signal change (wild-type ribosome) was -19.9% (active), the OD600 change was -12.4% and the RFP signal change was determined as 3.85%.

`C[C@@H]1CN([C@H](C)CO)C(=O)c2cccc(NC(=O)Nc3ccc4c(c3)OCO4)c2O[C@H]1CN(C)S(=O)(=O)c1ccccc1`: the GFP signal change (wild-type ribosome) was -2.91% (inactive), the OD600 change is -5.67% and the RFP signal change was -1.37%.

For the compound `N#Cc1ccc(-c2ccc(C3[C@@H]4CN(S(=O)(=O)c5cccc(Cl)c5)C[C@H]3N4)cc2)cc1` (stereo partly drawn), the GFP signal change (wild-type ribosome) is -35.6% (inactive), the OD600 change is -51% and the RFP signal change was -3.29%.

In the case of `Cc1ccccc1-c1cc(C(=O)NCC2CC2)n(CC2CC(c3cccnc3)=NO2)n1` (stereo not drawn), the GFP signal change (wild-type ribosome) is -8.08% (inactive), the OD600 change is -3.34% and the RFP signal change is -12%.

On to `COc1ccc(C(=O)COC(=O)c2c(C)noc2C)cc1Cl`, for which the GFP signal change (wild-type ribosome) was 0.365% (inactive), the OD600 change worked out at -1.69% and the RFP signal change is 4.01%.

As to `CC1CCN(C(=S)c2ccc(-c3ccc(Cl)cc3Cl)o2)CC1`, the GFP signal change (wild-type ribosome) was -16.5% (inactive), the OD600 change turned out to be -16.4% and the RFP signal change is -6.12%.

For the compound `O=C(Nc1ccc(C2CC2(Cl)Cl)cc1)c1cccc([N+](=O)[O-])c1` (stereo not drawn), the GFP signal change (wild-type ribosome) is -27.9% (active), the OD600 change was -19.1% and the RFP signal change is -6.25%.

Consider `Nc1ccccc1Sc1ccc(C(F)(F)F)cc1[N+](=O)[O-]`, for which the GFP signal change (wild-type ribosome) was -36.7% (active), the OD600 change is -4.9% and the RFP signal change was -9.75%.

Consider `CCCOc1ccc(NC(=O)CC2C(=O)N(C)C(=S)N2Cc2ccc3c(c2)OCO3)cc1` (stereo not drawn), for which the GFP signal change (wild-type ribosome) is -21.2% (active), the OD600 change is -17.1% and the RFP signal change was 1.22%.

On to `CC(C)NC(=O)N(C)C[C@H]1OCCCC[C@H](C)Oc2ccc(NC(=O)CCCN(C)C)cc2C(=O)N([C@@H](C)CO)C[C@H]1C`, for which the GFP signal change (wild-type ribosome) was 3.73% (inactive), the OD600 change was found to be 6.52% and the RFP signal change is -0.182%.

Take `CCc1cc(C(=O)OC)c(NC(=O)CC2Sc3ccc(C(F)(F)F)cc3NC2=O)s1` (stereo not drawn): the GFP signal change (wild-type ribosome) was 0.188% (inactive), the OD600 change was 4.88% and the RFP signal change is -2.55%.

Take `CCc1ccc(NC(=O)N2CCc3ccccc3C2)cc1`: the GFP signal change (wild-type ribosome) was -10.5% (inactive), the OD600 change was determined as -10.6% and the RFP signal change worked out at -3.21%.

In the case of `O=C(N[C@@H]1C=C[C@H](CC(=O)N2CCOCC2)O[C@H]1CO)c1ccccn1`, the GFP signal change (wild-type ribosome) is 4.32% (inactive), the OD600 change was determined as 4.06% and the RFP signal change worked out at 0.272%.
